Screens from PubChem.
The list is not random: actives were taken first. Their share in the collection is about 3.4%.
ADAM17 inh: ADAM17 inhibition, QFRET primary screen | inhibition, % at 6.95 µM | P78536 | 370,000 compounds, 0.83% hits | recombinant ADAM17, EDANS/DABCYL FRET peptide cleavage | AID 720648;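 active = inhibition above the mean of compounds lying between control limits plus 3 SD, set per campaign, cut at about 8.5% in these data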
PLC-beta3 inh: inhibitors of human phospholipase C beta3; 370,000 compounds, 0.18% hits; Purified PLC-beta3, fluorogenic substrate, fluorescence; AID 720704; Q01970; inhibition, % at 12.2 µM; in the data active = inhibition above about 11%
PLC-gamma1 inh: PLC-gamma1 (human) inhibition, primary screen | inhibition, % at 12.2 µM | purified PLC-gamma1, fluorogenic substrate, fluorescence | 370,000 compounds, 0.84% hits | P19174; in the data active = inhibition above about 9.5%
Target sequence (P19174 whole entry, looked up): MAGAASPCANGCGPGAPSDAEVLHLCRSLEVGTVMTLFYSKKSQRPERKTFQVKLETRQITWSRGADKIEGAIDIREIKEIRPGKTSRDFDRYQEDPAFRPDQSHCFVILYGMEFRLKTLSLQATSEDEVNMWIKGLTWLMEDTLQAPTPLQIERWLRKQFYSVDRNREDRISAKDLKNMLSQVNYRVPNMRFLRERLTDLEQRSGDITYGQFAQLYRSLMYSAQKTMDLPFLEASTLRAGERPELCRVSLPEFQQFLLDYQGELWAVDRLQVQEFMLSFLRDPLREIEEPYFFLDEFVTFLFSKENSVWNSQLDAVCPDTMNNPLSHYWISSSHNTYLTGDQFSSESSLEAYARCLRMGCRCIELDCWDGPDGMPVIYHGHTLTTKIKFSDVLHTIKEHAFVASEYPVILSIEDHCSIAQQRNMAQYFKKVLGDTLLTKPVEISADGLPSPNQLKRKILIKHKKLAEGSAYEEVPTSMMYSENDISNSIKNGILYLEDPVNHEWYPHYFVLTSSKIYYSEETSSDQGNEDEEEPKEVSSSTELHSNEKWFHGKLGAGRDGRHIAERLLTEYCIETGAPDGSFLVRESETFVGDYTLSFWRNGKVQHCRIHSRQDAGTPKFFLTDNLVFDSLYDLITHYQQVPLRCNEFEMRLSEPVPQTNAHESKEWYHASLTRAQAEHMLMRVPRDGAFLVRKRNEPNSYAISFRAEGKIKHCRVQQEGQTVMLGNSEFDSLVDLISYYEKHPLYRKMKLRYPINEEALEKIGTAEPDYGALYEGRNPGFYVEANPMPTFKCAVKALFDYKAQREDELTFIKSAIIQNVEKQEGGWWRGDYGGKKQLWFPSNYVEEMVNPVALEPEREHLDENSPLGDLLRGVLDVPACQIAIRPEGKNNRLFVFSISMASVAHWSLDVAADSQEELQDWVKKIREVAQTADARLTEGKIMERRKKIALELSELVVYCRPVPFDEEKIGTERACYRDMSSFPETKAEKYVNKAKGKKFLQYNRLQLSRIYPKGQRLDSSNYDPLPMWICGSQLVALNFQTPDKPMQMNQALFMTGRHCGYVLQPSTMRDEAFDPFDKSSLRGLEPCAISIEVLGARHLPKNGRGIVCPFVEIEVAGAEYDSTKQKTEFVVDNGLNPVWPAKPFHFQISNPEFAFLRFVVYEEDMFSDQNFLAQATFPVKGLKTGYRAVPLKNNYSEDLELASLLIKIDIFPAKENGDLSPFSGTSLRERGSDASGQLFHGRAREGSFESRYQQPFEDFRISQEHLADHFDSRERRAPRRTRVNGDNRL
HGIII-sPLA2 inh: Blocks human group III sPLA2 activity; Q9NZ20; QFRET BODIPY PC-A2 liposome hydrolysis, fluorescence; inhibition, % at 12.2 µM; 370,000 compounds, 0.56% hits;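 active = inhibition above mean plus 3 SD of compounds lying within the high and low control bounds, cut at about 19% in these data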
KLK7 zymogen act: proKLK7 (human) activation, primary screen | P49862 | purified proKLK7, EDANS-DABCYL substrate fluorescence; 100% is mature enzyme control, 0% vehicle | activation, % at 7 µM | 370,000 compounds, 0.9% hits | AID 652039;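 active = activation above the mean of all tested compounds plus 3 SD, computed per campaign excluding outliers beyond control limits, cut at about 13% in these data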
ADAM10 inh: inhibitors of human ADAM10 | recombinant ADAM10, EDANS/DABCYL FRET peptide cleavage, 3 h | O14672 | inhibition, % at 7 µM | 370,000 compounds, 0.62% hits;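 active = inhibition above a per-campaign cutoff equal to the mean of compounds falling between control-based bounds plus 3 SD, cut at about 20% in these data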
ADAM10 confirm: human ADAM10 inhibition, confirmation; shares compounds with ADAM10 inh; ADAM10 QFRET peptide cleavage, EDANS fluorescence; inhibition, % at 6.95 µM; 2,100 compounds, 1% hits; AID 743208;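 active = inhibition above about 20% chosen separately for each screening run, limit read from the data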
ADAM17 ctr: counter-screen for ADAM10 exosite inhibitors: inhibitors of human ADAM17 | 2,100 compounds, 0.5% hits | inhibition, % at 6.95 µM | ADAM17 QFRET peptide cleavage, EDANS fluorescence | shares compounds with ADAM10 inh;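 active = mean triplicate inhibition above the solvent-only control wells' mean plus 3 SD, cut at about 12% in these data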
ADAM10 ctr: ADAM10 inhibition, counter-screen for ADAM17 exosite hits; shares compounds with ADAM17 inh; recombinant ADAM10, EDANS/DABCYL FRET peptide cleavage, 3 h; inhibition, % at 6.95 µM; 2,900 compounds, 47% hits;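 active = mean inhibition over the triplicate runs exceeds the activity threshold set in the earlier primary screen, cut at about 20% in these data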
ADAM17 confirm: confirmation of inhibitors of human ADAM17; shares compounds with ADAM17 inh; recombinant ADAM17, EDANS/DABCYL QFRET peptide cleavage; inhibition, % at 6.95 µM; 2,900 compounds, 65% hits; AID 743257;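 active = mean inhibition across replicates above the hit cutoff set in the primary screen, cut at about 8.5% in these data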
Hits are given with their value; – = inactive; · = no result shown; ! = not active in a repeat.

SMILES	ADAM17 inh	PLC-beta3 inh	PLC-gamma1 inh	HGIII-sPLA2 inh	KLK7 zymogen act	ADAM10 inh	ADAM10 confirm	ADAM17 ctr	ADAM10 ctr	ADAM17 confirm
Cc1ccc2nc(-c3ccc(SCC(=O)Nc4nc(C)cs4)nc3)[nH]c2c1	–	–	–	–	–	–	·	·	·	·
Cc1cc(NC(=O)Cc2c(C)[nH]c3ccccc23)ccc1Oc1cccnc1	–	–	–	–	–	–	·	·	·	·
COC[C@H]1CCCN1c1cccc2c1S(=O)(=O)N1CC[C@@H](C1)O2	–	–	–	–	–	–	·	·	·	·
O=C(/C=C/c1ccc([N+](=O)[O-])cc1)c1ccccc(=O)c1O	11.5	–	–	–	–	25.3	–	–	31.9	33.3
Cc1nc2sc(C(=O)NC3CC3)c(N)c2c(C)c1Cl	–	–	–	–	–	–	·	·	·	·
O=C(Nc1ccc(F)cc1)OCc1cn(Cc2ccc(F)cc2)nn1	–	–	–	–	–	–	·	·	·	·
Nc1cccc(Oc2c(F)c(F)c(Oc3cccc(N)c3)c(F)c2F)c1	9.2	–	–	–	–	23.0	–	–	40.8	20.4
COC(=O)[C@]12C[C@H](CC(=O)N3CCSCC3)C(=O)N(Cc3cccc4ccccc34)C1=C[C@H](COCc1ccccc1)O[C@@H]2C	–	–	–	–	–	–	·	·	·	·
CC(C)N1CCC1(C)C(=O)Nc1ccc2scnc2c1 (configuration not stated)	–	–	–	–	–	–	·	·	·	·
O=C1C=C(/C=C/C2C=CC=CC2)C[C@@H](c2ccc(Cl)cc2)C1 (some centres not stated)	13	–	–	–	–	27	–	–	–	–
Cn1c(=O)c2cc(S(=O)(=O)N3CCN(Cc4ccccc4)CC3)ccc2n(C)c1=O	–	–	–	–	–	–	·	·	·	·
CC1CCCCC1C(=O)N1CCC(Oc2cccnc2)CC1 (configuration not stated)	–	–	–	–	–	–	·	·	·	·
O=C(COc1ccc(Br)cc1)N1CCN(c2ccc([N+](=O)[O-])c(N3CCCCC3)c2)CC1	10.9	–	–	–	–	24.0	–	–	32.1	18.0
Cc1ccc([C@H]2N[C@]3(CCCN(Cc4ccc(C(F)(F)F)cc4)C3=O)[C@H]3C(=O)N(Cc4ccccc4)C(=O)[C@@H]23)cc1	11.6	–	–	–	–	27.6	–	–	33.6	20.2
C[C@@H]1CN([C@H](C)CO)C(=O)CCCn2cc(nn2)CO[C@H]1CN(C)C(=O)c1ccncc1	–	–	–	–	–	–	·	·	·	·
Cc1ccc(C(=O)Nc2ccccc2-c2ccccc2)cc1S(=O)(=O)Nc1cccc(C)c1C	12	–	–	–	–	29	–	–	40	19
N#CCCN(C(=O)COC(=O)c1ccc(CNS(=O)(=O)c2ccc(F)c(Cl)c2)cc1)c1ccc(F)cc1	11.6	–	–	–	–	20.6	–	–	34.5	22.0
CCOC(=O)[C@H]1[C@H]2COc3ccc(C)cc3[C@@H]2N2C(=O)CN(Cc3ccc(C)cc3)C(=O)[C@@]12C	–	–	–	–	–	–	·	·	·	·
O=C(NCc1ccc(Cl)c(Cl)c1)c1cc(C2CCCCN2C(=O)CCc2ccccc2)on1 (configuration not stated)	9.2	–	–	–	–	25	–	–	–	10
COC(=O)c1cc2cc(NS(=O)(=O)c3ccc(C)cc3)ccc2s1	15	–	–	–	–	28	–	–	–	10
CC(OC(=O)c1ccc2c(c1)OCO2)C(=O)NC1CCCCC1C (configuration not stated)	–	–	–	–	–	–	·	·	·	·
C[C@@H]1CCC(=O)N(CC[C@H](Sc2ccc(Br)cc2)c2ccccc2)CC1	16.1	–	–	–	–	21.5	–	–	21.3	11.4
COc1ccc(-n2c(SC/C=C/c3ccccc3)nnc2-c2cccs2)cc1	–	–	–	–	–	–	·	·	·	·
C/C=C/C(=O)OCC(=O)Nc1nc2ccc(C)cc2s1	9.3	–	–	–	–	–	·	·	–	–
